About 16,000 (7.3%) of roughly 220,000 compounds were called active. Entries that show only a call come without a potency. Not shown: some 25% with an inconclusive outcome. For the sample, actives were picked, then their nearest neighbours and some compounds at random. Unmarked numbers belong to inactive results. Calls come from the whole dose curve; as a rule, active = well fitted inhibition curve with a large enough effect (not every such curve was filed as active); inconclusive = small, poorly fitted or top-dose-only effect, or another doubt; inactive = no such curve, though single readings can be large or run the other way.
What follows are molecules tested against Aldehyde dehydrogenase 1A1 (Homo sapiens) (UniProt P00352) (assay: qHTS Assay for Inhibitors of Aldehyde Dehydrogenase 1 (ALDH1A1)). Details: Purified ALDH1A1, NADH fluorescence, propionaldehyde substrate; series mostly up to 75.3 µM.
Sequence of Aldehyde dehydrogenase 1A1 (Homo sapiens) (P00352 whole entry, looked up): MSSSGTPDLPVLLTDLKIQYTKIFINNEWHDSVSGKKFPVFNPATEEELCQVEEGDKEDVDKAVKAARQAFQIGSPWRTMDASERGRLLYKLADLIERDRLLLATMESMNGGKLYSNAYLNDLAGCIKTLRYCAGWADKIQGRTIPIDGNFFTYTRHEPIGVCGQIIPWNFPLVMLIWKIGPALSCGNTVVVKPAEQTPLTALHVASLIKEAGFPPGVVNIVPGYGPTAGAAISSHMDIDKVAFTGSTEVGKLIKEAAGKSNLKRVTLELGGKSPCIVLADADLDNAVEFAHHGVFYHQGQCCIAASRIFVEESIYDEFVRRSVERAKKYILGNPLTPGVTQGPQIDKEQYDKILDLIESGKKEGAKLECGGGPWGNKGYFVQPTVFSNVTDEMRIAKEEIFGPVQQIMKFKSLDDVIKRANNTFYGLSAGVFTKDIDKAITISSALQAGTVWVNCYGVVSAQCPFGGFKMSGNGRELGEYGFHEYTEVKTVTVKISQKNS
For `O=C(CO/N=C/c1ccccc1OC(F)F)NC1CCCC1`, the Potency was “inactive”. In the case of `CCN1CCN(C(=O)CN(C)S(=O)(=O)c2ccc3ccccc3c2)CC1`, the Potency is reported as “inactive”. `CCN(CC)CCN1C(=O)C(=O)/C(=C(/O)c2ccccc2)C1c1ccccc1F` (configuration not stated) was tested, and the Potency was “inactive”. For `COc1ccc(Br)c2c1C(=O)CC2`, the Potency was “inactive”. With `C=C(C)COc1ccc(-c2nc(N)ncc2-c2ccccc2OC)c(O)c1` the Potency was “inactive”. `O=C(Nc1ccnc(-c2ccncc2)n1)c1cccs1` was tested, and the Potency was “inactive”. In the case of `CCOC(=O)/C(C#N)=C/c1cn(CCC(=O)O)nc1-c1ccc(Br)cc1`, the Potency is reported as “inactive”. With `O=C(O)c1ccc2c3c(cccc13)C(=O)N(OS(=O)(=O)c1ccccc1)C2=O` the Potency was “inactive”. With `O=C(CS(=O)(=O)Cc1ccccc1)NCC1CCCO1` (configuration not stated) the Potency was 25.1 µM (active). In the case of `Cc1ccc(Cn2nnc3c(=O)n(CC(=O)N4CCCCC4)cnc32)cc1`, the Potency is reported as “inactive”. For `CS(=O)(=O)N1CCC(C(=O)N2CCN(c3ccccc3)CC2)CC1`, the Potency was “inactive”. With `CC(C)NC(=O)NC(=O)CSc1nnc(-c2ccccc2F)n1N` the Potency was “inactive”. With `O=C(CSc1nnc(-c2cccs2)n1-c1ccccc1)NCc1ccco1` the Potency was “inactive”. `CCOC(=O)C1Sc2[nH]c(=O)sc2C(c2ccc(Cl)cc2)C1C(=O)OCC` (configuration not stated) was tested, and the Potency was 11.2 µM (active). For `O=C(c1ccco1)N1CCC[C@@]2(CCN(Cc3nccs3)C2)C1`, the Potency was 25.1 µM (active). `C=CC1=C2C=C(C3CC3)N(CC(C)C)C=C2C(=O)C(C)(OC(=O)c2ccco2)C1=O` (configuration not stated) gave an activity, negative = inhibition of -1.97% [at 13.5 µM]. `COC(=O)c1ccc(CSc2nncn2N)cc1` was tested, and the Potency was “inactive”. With `COc1ccc(-n2c(=S)[nH]c3sc4c(c3c2=O)CCc2ccccc2-4)cc1` the Potency was 3.98 µM (active). For `S=C(NCCc1ccccc1)NCC1CCCO1` (configuration not stated), the Potency was “inactive”. For `CCn1c(COc2c(C)cccc2C)nnc1SCc1nc2ccccc2c(=O)[nH]1`, the Potency was “inactive”. `COCc1c(C(=O)OCc2c(C)noc2C)oc2ccccc12` was tested, and the Potency was “inactive”. With `CCOC(=O)c1c(NC(=O)c2ccc(N3CCOCC3)c([N+](=O)[O-])c2)sc(C)c1C` the Potency was “inactive”. For `CC(/C=C/C1(O)C(C)CC(=O)CC1(C)C)OC1OC(CO)C(O)C(O)C1O` (configuration not stated), the Potency was “inactive”. In the case of `COCCNC(=S)N(Cc1cccnc1)Cc1ccc(OC)c(OC)c1`, the Potency is reported as “inactive”. For `COc1ccccc1CNC(=O)c1cc(=O)c2ccccc2o1`, the Potency was “inactive”. With `Cn1c(=O)[nH]c(=O)c2c1nc(N1CCN(CCO)CC1)n2CCSc1nc2ccccc2s1` the Potency was “inactive”. With `COC(=O)c1nn(-c2cccc(Cl)c2)ccc1=O` the Potency was “inactive”. For `O=C(CSc1nc(-c2ccccc2)cs1)Nc1cccc([N+](=O)[O-])c1`, the Potency was “inactive”. With `COCCN(C(=S)Nc1ccccc1OC)C1CCN(C(C)C)CC1` the Potency was “inactive”. With `O=C(CSc1cccc[n+]1[O-])c1ccc(Cl)cc1` the Potency was “inactive”. `CCCCN(CC)CCNC(=O)c1[nH]c(C)c(C(C)=O)c1C` was tested, and the Potency was 10 µM (active). `O=C(O)/C=C/C(=O)Nc1ccc(F)cc1F` was tested, and the Potency was 25.1 µM (active). With `CC(C)NC(=O)NCCCCCCS(C)=O` (configuration not stated) the Potency was “inactive”. `O=C(COC(=O)c1ccc[nH]c1=O)Nc1ccc2c(c1)OC(F)(F)O2` was tested, and the Potency was “inactive”. In the case of `CC(C)(C)C(=O)CSc1nc2ccccc2o1`, the Potency is reported as “inactive”. With `CC1COc2ccccc2N1S(=O)(=O)c1ccccc1` (configuration not stated) the Potency was “inactive”. For `O=C(c1cccc([N+](=O)[O-])c1)N1CCN(C(=O)c2ccco2)CC1`, the Potency was “inactive”. `O=C(CN1C(=O)/C(=C\c2ccc(C(F)(F)F)cc2)Sc2ccccc21)NCc1ccco1` was tested, and the Potency was “inactive”. With `O=C(CNC(=O)COc1ccccc1)NCCc1ccccn1` the Potency was “inactive”. With `CCOC(=O)CN(C)S(=O)(=O)c1ccc(-c2cc(C(=O)OC)sc2C(F)(F)F)cc1` the Potency was 5.97 µM (active). With `O=C(NCc1ccncc1)C(=O)NCc1ccco1` the Potency was “inactive”. For `COc1ccc(OC)c(NC(=O)CN(Cc2ccc(Cl)cc2)S(C)(=O)=O)c1`, the Potency was “inactive”. For `CCC(=O)Nc1ccc2c(c1)nc(CCN1CCN(C)CC1)n2C`, the Potency was “inactive”. With `CCCOc1ccc(C2c3c(oc4cc(C)c(C)cc4c3=O)C(=O)N2CCCN2CCOCC2)cc1` (configuration not stated) the Potency was 3.98 µM (active). For `CSc1cccc(NC(=S)N(Cc2ccccc2)Cc2ccccn2)c1`, the Potency was “inactive”. In the case of `Cc1c(C(=O)CN2CCOCC2)[nH]c2ccccc12`, the Potency is reported as 15 µM (active). For `CCSC1=C(C#N)C(=O)n2c1cc1c2CCCC1`, the Potency was 4.47 µM (active). In the case of `CC(C)=CCN1CCC2(CCc3ccccc32)CC1`, the Potency is reported as “inactive”. `CCN(CC)S(=O)(=O)c1ccc(OC(C)C)c(N)c1` was tested, and the Potency was “inactive”. With `Cc1ccc(/C=N/NC(=O)Cn2nc(C)c(Br)c2C)o1` the Potency was “inactive”. `O=C(Nc1nc(-c2ccc(-c3ccccc3)cc2)cs1)c1cnccn1` was tested, and the Potency was “inactive”. `Cc1cccc(NC(=O)CSc2nnc(-c3ccco3)o2)c1` was tested, and the Potency was “inactive”. For `C=CCn1c(=N)n(CC(O)COc2ccc(OC)cc2)c2ccccc21` (configuration not stated), the Potency was “inactive”. For `CN(C)S(=O)(=O)c1cccc(NC(=O)COC(=O)/C=C/c2cccs2)c1`, the Potency was “inactive”. In the case of `Cc1[nH][nH]c(=O)c1C(c1ccc(-c2ccc(Cl)cc2)o1)c1c(C)[nH][nH]c1=O`, the Potency is reported as 22.4 µM (active). For `CCOC(=O)c1cc(-c2ccc(F)cc2)n(CC(=O)NCc2ccccn2)c1C`, the Potency was “inactive”. For `CNC(=S)N/N=C/c1cn(Cc2ccc(C)cc2)c2ccccc12`, the Potency was “inactive”. In the case of `CC(=O)NC(Cc1ccc(F)c(F)c1)C(=O)NC1CCN(c2nnnn2-c2ccccc2)CC1` (configuration not stated), the Potency is reported as 3.16 µM (active). For `CCN(CC)S(=O)(=O)c1ccc(N(C)Cc2cccc(OC)c2OC)nc1`, the Potency was “inactive”. `CCOC(=O)Cc1cc(=O)[nH]c(=O)[nH]1` was tested, and the Potency was “inactive”. With `Cc1cccc(OCc2ccc(C(=O)Nc3ccc(F)cc3)cc2)c1` the Potency was “inactive”. With `O=C(NC(=S)Nc1ccc2oc(=O)ccc2c1)c1ccc(-c2cccc(Cl)c2Cl)o1` the Potency was 11.2 µM (active). In the case of `S=C(NCCCc1cnc[nH]1)NCCCN(Cc1ccc(Cl)c(Cl)c1)c1ccc(Br)cn1`, the Potency is reported as “inactive”. For `CC(OC(=O)c1ccc2ccccc2n1)C(=O)c1ccccc1` (configuration not stated), the Potency was “inactive”. With `COC(=O)C(C(=O)OC)C1c2ccccc2C=C(C2CC2)N1C(=O)OC` (configuration not stated) the Potency was “inactive”. In the case of `CCOC(=O)c1ccccc1NC(=O)CSc1nc2ccccc2c(=O)[nH]1`, the Potency is reported as “inactive”. In the case of `O=C(C1CCCN1S(=O)(=O)c1ccc(Br)cc1)N1CCOCC1` (configuration not stated), the Potency is reported as “inactive”.
Potency is the fitted concentration of half-maximal effect.
